Common to all, as to experiment: DAPPL (digital affinity profiling via proximity ligation, sequencing); 10 mM Tris-HCl pH 7.5, 50 mM NaCl, 1 mM DTT, 4% glycerol, room temperature, 30 min; GST-TFs on glutathione beads, 16-mer random dsDNA library, 0.1% formaldehyde crosslink after washing; high values mean tight binding
The target in one experiment is T1, FEV (Homo sapiens, UniProt Q99581 1-238).
T1 sequence: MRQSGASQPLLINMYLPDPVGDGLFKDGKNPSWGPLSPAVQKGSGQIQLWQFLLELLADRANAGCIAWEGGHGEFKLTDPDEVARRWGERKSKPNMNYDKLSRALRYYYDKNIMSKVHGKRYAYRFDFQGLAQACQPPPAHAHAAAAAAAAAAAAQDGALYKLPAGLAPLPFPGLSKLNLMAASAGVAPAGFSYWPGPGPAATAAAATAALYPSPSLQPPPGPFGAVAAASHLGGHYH
To be noted: protein: recombinant; tags: N-terminal GST; dsDNA, one strand shown. In a few lines:
(§1)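 Binding signal is each hexamer's read frequency for a factor divided by its frequency in the tag-only sample. The factors were GST-fused human transcription factors from yeast, captured on glutathione beads, DNA-barcoded and pooled with that sample. Pools were incubated with 200 nmole of a random double-stranded 16-mer DNA library in Tris/NaCl/DTT/glycerol buffer at room temperature for 30 min, then washed, crosslinked with 0.1% formaldehyde, proximity-ligated with BsaI/T4 ligase (1 h, 37 °C), PCR-amplified and sequenced on an Illumina NextSeq500.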

The target of the next experiment is ETV5 (Homo sapiens, UniProt P41161 1-510). To be noted: protein: recombinant; tags: N-terminal GST; dsDNA, one strand shown. In a few lines: as §1
ETV5, sequence (P41161 whole entry): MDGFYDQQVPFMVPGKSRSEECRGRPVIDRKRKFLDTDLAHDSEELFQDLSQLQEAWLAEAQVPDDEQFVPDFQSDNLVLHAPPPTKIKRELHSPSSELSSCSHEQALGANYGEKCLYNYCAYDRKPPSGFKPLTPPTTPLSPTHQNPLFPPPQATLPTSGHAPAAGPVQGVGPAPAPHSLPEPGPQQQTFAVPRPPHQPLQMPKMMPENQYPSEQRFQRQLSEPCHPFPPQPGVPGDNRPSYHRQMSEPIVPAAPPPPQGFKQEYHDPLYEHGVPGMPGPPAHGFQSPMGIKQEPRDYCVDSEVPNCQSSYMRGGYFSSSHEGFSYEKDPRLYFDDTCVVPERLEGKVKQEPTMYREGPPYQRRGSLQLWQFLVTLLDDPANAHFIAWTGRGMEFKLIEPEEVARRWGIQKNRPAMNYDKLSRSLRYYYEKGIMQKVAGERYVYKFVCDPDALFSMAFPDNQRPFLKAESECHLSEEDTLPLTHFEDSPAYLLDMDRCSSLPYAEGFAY
Another experiment addresses HSF1 (Homo sapiens, UniProt Q00613 1-529). The conditions noted are these: protein: recombinant; tags: N-terminal GST; chain copies: 3; dsDNA, one strand shown. In a few lines:
as §1

A further experiment concerns the target T2, SPIC (Homo sapiens, UniProt Q8N5J4 1-248).
T2 sequence: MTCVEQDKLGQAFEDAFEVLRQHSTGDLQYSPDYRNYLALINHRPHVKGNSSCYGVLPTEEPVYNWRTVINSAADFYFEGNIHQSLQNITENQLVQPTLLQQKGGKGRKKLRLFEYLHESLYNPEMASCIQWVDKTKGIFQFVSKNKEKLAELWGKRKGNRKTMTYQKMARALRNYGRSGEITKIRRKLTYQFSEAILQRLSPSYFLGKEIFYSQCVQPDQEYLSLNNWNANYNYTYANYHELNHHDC
The conditions noted are these: protein: recombinant; tags: N-terminal GST; dsDNA, one strand shown. In a few lines:
as §1

The target of a further experiment is ELF4 (Homo sapiens, UniProt Q99607 1-663). The conditions noted are these: protein: recombinant; tags: N-terminal GST; dsDNA, one strand shown. In a few lines: as §1
ELF4, sequence (Q99607 whole entry): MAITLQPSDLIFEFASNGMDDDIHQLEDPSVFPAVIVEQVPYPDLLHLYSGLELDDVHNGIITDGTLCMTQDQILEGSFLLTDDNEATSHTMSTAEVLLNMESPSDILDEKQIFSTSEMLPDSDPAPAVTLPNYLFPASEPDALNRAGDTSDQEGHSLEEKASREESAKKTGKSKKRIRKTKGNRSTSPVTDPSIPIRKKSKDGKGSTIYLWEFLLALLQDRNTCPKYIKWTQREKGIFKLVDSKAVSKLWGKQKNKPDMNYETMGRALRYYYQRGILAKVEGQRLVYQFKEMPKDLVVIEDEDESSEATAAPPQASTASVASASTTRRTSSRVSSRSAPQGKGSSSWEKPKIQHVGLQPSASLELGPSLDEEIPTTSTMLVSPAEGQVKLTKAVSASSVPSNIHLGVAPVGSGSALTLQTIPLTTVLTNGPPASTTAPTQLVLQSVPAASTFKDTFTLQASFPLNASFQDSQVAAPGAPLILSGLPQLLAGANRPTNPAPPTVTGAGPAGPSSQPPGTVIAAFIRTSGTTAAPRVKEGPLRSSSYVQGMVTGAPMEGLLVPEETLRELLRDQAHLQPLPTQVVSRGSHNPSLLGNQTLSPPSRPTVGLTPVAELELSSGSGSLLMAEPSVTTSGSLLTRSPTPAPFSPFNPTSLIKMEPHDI
The target in the next experiment is T3, ELK4 (Homo sapiens, UniProt P28324-2 1-405).
T3 sequence: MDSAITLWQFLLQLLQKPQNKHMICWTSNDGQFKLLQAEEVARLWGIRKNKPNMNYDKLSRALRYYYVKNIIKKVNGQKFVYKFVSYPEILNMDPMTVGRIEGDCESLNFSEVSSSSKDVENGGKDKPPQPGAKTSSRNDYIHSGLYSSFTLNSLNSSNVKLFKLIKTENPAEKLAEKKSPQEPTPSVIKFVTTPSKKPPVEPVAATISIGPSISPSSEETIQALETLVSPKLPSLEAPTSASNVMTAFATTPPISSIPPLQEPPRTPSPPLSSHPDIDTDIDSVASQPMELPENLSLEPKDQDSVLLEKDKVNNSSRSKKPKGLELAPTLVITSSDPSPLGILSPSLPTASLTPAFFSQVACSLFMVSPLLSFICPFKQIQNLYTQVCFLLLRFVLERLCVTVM
To be noted: protein: recombinant; tags: N-terminal GST; dsDNA, one strand shown. In a few lines:
as §1

The target in the next experiment is T4, ETV2 (Homo sapiens, UniProt O00321 1-342).
T4 sequence: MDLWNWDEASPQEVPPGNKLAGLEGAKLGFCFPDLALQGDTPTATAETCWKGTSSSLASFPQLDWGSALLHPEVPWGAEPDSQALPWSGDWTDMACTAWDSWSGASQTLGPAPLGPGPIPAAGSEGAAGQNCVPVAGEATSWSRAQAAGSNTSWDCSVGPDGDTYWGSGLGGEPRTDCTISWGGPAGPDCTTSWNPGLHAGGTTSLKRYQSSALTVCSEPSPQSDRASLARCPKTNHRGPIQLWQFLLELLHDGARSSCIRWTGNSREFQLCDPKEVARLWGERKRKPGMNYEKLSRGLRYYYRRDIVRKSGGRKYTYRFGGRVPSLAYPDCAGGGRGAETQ
The conditions noted are these: protein: recombinant; tags: N-terminal GST; dsDNA, one strand shown. In a few lines:
as §1

The target of another experiment is T5, ELF3 (Homo sapiens, UniProt P78545 1-371).
T5 sequence: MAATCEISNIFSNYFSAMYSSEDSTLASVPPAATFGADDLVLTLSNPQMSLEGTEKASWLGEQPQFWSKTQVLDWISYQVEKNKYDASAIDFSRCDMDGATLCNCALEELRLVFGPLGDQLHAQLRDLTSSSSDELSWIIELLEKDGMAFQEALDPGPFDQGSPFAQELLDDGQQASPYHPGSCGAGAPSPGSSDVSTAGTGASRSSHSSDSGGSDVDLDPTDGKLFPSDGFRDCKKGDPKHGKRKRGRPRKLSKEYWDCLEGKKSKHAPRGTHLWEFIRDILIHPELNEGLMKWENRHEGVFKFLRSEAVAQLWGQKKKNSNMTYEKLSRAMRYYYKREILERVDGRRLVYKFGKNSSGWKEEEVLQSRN
The conditions noted are these: protein: recombinant; tags: N-terminal GST; dsDNA, one strand shown. In a few lines:
as §1

The next experiment concerns the target CRX (Homo sapiens, UniProt O43186 1-299). To be noted: protein: recombinant; tags: N-terminal GST; dsDNA, one strand shown. In a few lines:
as §1

A further experiment concerns the target ETV1 (Homo sapiens, UniProt P50549 1-477). The conditions noted are these: protein: recombinant; tags: N-terminal GST; dsDNA, one strand shown. In a few lines: as §1
The target of another experiment is T6, ERF (Homo sapiens, UniProt P50548 1-548).
T6 sequence: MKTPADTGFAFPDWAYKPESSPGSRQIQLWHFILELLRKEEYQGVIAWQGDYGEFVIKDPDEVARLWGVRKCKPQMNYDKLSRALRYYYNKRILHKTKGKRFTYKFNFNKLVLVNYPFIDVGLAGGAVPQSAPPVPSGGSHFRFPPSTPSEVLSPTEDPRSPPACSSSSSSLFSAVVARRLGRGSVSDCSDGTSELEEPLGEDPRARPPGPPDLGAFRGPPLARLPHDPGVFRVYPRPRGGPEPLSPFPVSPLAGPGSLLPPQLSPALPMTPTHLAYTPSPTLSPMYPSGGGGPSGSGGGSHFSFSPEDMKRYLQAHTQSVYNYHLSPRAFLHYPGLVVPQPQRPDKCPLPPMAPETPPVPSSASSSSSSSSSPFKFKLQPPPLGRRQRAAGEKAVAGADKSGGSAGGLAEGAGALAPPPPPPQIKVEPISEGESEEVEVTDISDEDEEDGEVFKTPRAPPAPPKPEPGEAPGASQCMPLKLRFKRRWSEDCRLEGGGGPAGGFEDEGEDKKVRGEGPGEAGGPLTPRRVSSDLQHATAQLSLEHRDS
The conditions noted are these: protein: recombinant; tags: N-terminal GST; dsDNA, one strand shown. In a few lines:
as §1

For the next experiment, the target named is T7, ETV3L (Homo sapiens, UniProt Q6ZN32 1-361).
T7 sequence: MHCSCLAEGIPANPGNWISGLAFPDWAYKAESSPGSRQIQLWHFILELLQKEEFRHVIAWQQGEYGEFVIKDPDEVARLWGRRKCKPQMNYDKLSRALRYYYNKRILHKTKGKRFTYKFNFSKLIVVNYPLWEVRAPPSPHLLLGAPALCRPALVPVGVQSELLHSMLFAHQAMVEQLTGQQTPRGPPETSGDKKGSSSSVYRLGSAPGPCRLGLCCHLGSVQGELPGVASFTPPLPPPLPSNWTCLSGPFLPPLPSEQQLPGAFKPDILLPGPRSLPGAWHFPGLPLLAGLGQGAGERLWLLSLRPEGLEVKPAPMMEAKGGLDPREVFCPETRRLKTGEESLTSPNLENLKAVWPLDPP
To be noted: protein: recombinant; tags: N-terminal GST; dsDNA, one strand shown. In a few lines: as §1

The target in the next experiment is T8, ETS2 (Homo sapiens, UniProt P15036 1-469).
T8 sequence: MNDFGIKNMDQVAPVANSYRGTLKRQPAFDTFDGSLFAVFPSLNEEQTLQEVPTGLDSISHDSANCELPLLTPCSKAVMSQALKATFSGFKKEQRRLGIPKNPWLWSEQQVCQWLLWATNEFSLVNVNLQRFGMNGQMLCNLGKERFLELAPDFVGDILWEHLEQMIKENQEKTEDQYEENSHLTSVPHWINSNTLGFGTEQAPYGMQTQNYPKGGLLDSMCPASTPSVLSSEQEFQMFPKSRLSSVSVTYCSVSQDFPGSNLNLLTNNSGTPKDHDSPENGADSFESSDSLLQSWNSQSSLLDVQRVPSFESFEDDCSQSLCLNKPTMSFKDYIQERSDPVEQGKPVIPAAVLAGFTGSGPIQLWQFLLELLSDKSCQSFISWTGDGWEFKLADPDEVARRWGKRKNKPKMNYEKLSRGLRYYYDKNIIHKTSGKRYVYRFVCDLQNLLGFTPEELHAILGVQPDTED
To be noted: protein: recombinant; tags: N-terminal GST; dsDNA, one strand shown. In a few lines:
as §1

In the next experiment the target is T9, SPDEF (Homo sapiens, UniProt O95238 1-335).
T9 sequence: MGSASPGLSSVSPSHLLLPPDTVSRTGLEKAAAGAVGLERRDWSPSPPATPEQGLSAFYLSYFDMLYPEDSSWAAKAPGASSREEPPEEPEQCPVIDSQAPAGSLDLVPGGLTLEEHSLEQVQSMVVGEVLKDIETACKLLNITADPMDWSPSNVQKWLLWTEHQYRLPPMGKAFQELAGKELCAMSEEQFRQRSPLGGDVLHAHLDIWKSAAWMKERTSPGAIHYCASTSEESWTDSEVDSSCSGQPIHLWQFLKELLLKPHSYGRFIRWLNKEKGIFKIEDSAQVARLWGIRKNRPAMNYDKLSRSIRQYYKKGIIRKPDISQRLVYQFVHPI
To be noted: protein: recombinant; tags: N-terminal GST; dsDNA, one strand shown. In a few lines:
as §1

In another experiment the target is T10, ETV7 (Homo sapiens, UniProt Q9Y603 1-341).
T10 sequence: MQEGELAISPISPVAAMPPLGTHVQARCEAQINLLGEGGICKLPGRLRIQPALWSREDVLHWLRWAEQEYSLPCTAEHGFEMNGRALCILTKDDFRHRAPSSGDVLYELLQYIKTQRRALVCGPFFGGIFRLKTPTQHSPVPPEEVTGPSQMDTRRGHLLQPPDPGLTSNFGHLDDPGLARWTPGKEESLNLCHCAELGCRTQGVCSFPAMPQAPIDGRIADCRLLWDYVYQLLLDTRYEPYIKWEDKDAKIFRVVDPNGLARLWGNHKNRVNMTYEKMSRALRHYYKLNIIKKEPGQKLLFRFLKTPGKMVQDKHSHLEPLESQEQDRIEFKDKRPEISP
The conditions noted are these: protein: recombinant; tags: N-terminal GST; dsDNA, one strand shown. In a few lines: as §1

For a further experiment, the target named is T11, ELF5 (Homo sapiens, UniProt Q9UKW6-2 1-255).
T11 sequence: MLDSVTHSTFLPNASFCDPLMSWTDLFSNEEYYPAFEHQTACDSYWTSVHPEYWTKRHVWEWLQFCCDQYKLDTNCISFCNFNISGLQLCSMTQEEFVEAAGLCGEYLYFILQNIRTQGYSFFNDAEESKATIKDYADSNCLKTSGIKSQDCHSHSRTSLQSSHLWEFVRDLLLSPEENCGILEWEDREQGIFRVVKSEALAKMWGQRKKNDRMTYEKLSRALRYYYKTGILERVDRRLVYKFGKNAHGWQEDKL
To be noted: protein: recombinant; tags: N-terminal GST; dsDNA, one strand shown. In a few lines:
as §1

The target in the next experiment is T12, ETV3 (Homo sapiens, UniProt P41162-2 1-143).
T12 sequence: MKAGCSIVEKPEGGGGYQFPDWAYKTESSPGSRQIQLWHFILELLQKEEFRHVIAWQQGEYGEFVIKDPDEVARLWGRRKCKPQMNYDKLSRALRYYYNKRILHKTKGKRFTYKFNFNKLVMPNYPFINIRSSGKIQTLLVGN
To be noted: protein: recombinant; tags: N-terminal GST; dsDNA, one strand shown. In a few lines:
as §1

A further experiment addresses ETV6 (Homo sapiens, UniProt P41212 1-452). To be noted: protein: recombinant; tags: N-terminal GST; dsDNA, one strand shown. In a few lines:
as §1

ETV6, sequence (P41212 whole entry): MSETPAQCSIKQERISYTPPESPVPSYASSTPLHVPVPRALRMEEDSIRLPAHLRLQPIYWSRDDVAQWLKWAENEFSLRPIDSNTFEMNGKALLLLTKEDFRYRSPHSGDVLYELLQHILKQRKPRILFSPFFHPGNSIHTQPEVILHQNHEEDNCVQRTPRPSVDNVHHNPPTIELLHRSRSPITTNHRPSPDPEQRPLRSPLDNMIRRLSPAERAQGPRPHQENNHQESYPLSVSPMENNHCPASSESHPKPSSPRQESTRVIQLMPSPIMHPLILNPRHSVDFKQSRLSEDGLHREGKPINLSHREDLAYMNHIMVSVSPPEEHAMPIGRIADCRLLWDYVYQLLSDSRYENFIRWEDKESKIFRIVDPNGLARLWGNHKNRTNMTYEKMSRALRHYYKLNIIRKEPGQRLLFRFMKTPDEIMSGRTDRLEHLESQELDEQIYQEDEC
ETV1, sequence (P50549 whole entry): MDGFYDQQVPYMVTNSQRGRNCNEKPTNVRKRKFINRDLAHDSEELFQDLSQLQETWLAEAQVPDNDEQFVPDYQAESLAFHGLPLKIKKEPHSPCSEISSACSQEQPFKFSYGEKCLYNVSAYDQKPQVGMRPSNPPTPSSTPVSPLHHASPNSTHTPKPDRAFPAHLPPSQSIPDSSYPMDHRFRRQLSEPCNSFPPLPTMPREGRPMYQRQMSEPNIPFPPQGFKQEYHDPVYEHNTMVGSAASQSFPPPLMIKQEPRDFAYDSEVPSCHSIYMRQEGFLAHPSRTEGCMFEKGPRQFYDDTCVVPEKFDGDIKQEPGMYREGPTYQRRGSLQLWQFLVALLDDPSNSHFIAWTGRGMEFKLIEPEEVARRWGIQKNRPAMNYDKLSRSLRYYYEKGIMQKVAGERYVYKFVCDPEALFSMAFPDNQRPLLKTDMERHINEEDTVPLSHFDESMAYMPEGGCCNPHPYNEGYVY
CRX, sequence (O43186 whole entry): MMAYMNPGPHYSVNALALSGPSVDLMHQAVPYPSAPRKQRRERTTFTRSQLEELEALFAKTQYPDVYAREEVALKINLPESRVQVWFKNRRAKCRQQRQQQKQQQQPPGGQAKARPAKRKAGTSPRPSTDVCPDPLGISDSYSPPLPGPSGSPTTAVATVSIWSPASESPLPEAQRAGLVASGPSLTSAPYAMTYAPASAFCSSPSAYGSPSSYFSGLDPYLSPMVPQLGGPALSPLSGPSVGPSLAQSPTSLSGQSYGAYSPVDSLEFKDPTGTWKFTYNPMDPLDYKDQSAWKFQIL
HSF1, sequence (Q00613 whole entry): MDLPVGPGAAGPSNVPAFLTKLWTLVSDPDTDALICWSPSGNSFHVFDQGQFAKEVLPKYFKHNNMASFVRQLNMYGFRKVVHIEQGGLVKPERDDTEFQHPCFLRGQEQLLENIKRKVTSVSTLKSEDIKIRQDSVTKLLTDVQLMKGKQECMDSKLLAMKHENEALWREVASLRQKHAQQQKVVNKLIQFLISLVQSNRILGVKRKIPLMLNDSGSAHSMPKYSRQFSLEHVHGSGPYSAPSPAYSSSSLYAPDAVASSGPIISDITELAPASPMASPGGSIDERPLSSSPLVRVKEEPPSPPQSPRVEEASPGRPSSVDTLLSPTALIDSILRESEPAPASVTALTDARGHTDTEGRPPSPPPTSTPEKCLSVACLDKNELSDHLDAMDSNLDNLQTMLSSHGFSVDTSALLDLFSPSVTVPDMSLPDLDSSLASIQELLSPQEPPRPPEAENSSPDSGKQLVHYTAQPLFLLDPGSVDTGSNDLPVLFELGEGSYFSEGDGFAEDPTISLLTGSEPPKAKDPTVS

On to TTTATG, for which the binding signal was 1.26 fold enrichment (6-mer frequency, TF over GST control) with FEV; 1.36 fold enrichment (6-mer frequency, TF over GST control) in the experiment with ETV5; 1.37 fold enrichment (6-mer frequency, TF over GST control) with HSF1; 1.5 fold enrichment (6-mer frequency, TF over GST control) in the experiment with SPIC; 1.21 fold enrichment (6-mer frequency, TF over GST control) in the experiment with ELF4; 1.16 fold enrichment (6-mer frequency, TF over GST control) with ELK4. Also, the binding signal with ETV2 is 1.34 fold enrichment (6-mer frequency, TF over GST control); with ELF3 it was 1.37 fold enrichment (6-mer frequency, TF over GST control); with CRX, 1.74 fold enrichment (6-mer frequency, TF over GST control); in the experiment with ETV1, 1.32 fold enrichment (6-mer frequency, TF over GST control); with ERF it was 1.31 fold enrichment (6-mer frequency, TF over GST control); with ETV3L, 1.36 fold enrichment (6-mer frequency, TF over GST control). The binding signal with ETS2 is 1.32 fold enrichment (6-mer frequency, TF over GST control); with SPDEF, 1.29 fold enrichment (6-mer frequency, TF over GST control); in the experiment with ETV7, 1.32 fold enrichment (6-mer frequency, TF over GST control); with ELF5, 1.29 fold enrichment (6-mer frequency, TF over GST control); in the experiment with ETV3, 1.36 fold enrichment (6-mer frequency, TF over GST control); with ETV6 it was 1.33 fold enrichment (6-mer frequency, TF over GST control).

(Values after publication PMC7862700, “An all-to-all approach to the identification of sequence-specific readers for epigenetic DNA modifications on cytosine”.)
